We go through 45 compounds from ChEMBL document CHEMBL3988442, “University of Dundee, Small-Polar-MMV Screening Library” (2021).

In test [1] the target is T1, Aspartate--tRNA(Asp/Asn) ligase (Mycobacterium tuberculosis (strain ATCC 25618 / H37Rv)) (UniProt P9WFW3). Note: in the data most compounds retested in dose-response had high values.
T1 sequence (whole entry): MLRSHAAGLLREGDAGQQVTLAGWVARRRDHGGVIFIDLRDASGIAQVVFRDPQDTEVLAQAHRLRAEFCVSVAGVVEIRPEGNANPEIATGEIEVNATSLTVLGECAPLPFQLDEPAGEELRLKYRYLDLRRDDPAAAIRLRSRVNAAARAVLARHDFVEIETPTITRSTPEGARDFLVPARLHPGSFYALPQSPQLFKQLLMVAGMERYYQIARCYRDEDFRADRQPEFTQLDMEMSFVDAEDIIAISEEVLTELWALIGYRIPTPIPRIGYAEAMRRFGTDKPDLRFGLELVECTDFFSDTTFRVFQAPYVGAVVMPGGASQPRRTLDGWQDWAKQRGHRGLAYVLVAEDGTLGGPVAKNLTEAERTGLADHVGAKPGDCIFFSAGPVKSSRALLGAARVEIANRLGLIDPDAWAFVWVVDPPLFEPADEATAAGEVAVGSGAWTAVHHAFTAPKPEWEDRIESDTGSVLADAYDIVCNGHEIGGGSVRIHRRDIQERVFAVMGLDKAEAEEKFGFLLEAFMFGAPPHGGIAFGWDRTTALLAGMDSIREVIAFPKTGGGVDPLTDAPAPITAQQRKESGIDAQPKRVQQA
Kind of test: Assay for Asp RNA synthetase-1 from Mycobacterium tuberculosis. It is filed as functional. Also noted: scale not given: direction of the effect not stated beside the values. As to conditions: 30 µM.

For test [2], the target named is Shiga toxin 2 (Escherichia coli O157:H7) (UniProt P09385+P09386). As to the kind of experiment: E. coli 0.157:H7 Shiga Toxin SOP - stx2 screening assay. In kind it is functional. Also noted: scale not given: direction of the effect not stated beside the values. Particulars: 30 µM.

On to `CN(C)S(=O)(=O)N1CCC(Oc2cnccn2)CC1`, for which the values for the Percent Effect in test [1] and in test [2] were -9.05% and -9.23%, respectively.

Take `CCc1nccn1C1CCCN(C(=O)c2cn3c(C)cccc3n2)C1` (stereo not given): the Percent Effect was -4.04% in test [1] and 4.17% in test [2].

Regarding `Cn1cc(-c2nc(CNCCn3cccn3)cs2)cn1`, the figures for the Percent Effect in test [1] and in test [2] were -0.0111% and -121%, respectively.

Take `Cc1cnn(CC2CCCN2C(=O)c2nccc3ccccc23)c1` (stereo not given): the values for the Percent Effect in test [1] and in test [2] were 3.06% and 28%, respectively.

Regarding `CC1CCN(CCNC(=O)C2CCN(S(N)(=O)=O)CC2)CC1`, the Percent Effect is 1.78% in test [1] and 0.821% in test [2].

Turning to `COCCN(Cc1ccoc1)C(=O)c1cccnc1SC`, the Percent Effect is 1.65% in test [1] and -0.408% in test [2].

In the case of `Cc1nn(C)c(N(C)C)c1CNCc1ccccc1Cn1cncn1`, the Percent Effect was -4.47% in test [1] and 10.9% in test [2].

Regarding `CCn1cc(NC(=O)NCC(c2cccc(F)c2)N(C)C)cn1` (stereo not given), the Percent Effect is -4.28% in test [1] and 21.4% in test [2].

On to `Cc1ncsc1CN1C[C@@H](OCC2CC2)[C@H]2OCCC[C@H]21`, for which the Percent Effect in test [1] is -6.67%; in test [2] it was 4.7%.

For `Clc1snnc1CN1CCCCC1Cn1cncn1` (stereo not given), the figures for the Percent Effect in test [1] and in test [2] were -1.89% and -12%, respectively.

As to `Cc1cnc(NC(=O)N2CCCC2)s1`, the Percent Effect was 1.37% in test [1] and 1.43% in test [2].

As for `O=C1NC(c2ccccc2)=N[C@@]12CC[C@@H]1CN(Cc3ccco3)C[C@@H]12`, the values for the Percent Effect in test [1] and in test [2] were 3.61% and -16.5%, respectively.

For `O=C(CN(Cc1ccccc1)CC1CCOCC1)Nc1nccs1`, the values for the Percent Effect in test [1] and in test [2] were 2.07% and -19%, respectively.

With `CC[C@H](C)[C@H](NC(=O)Cc1csc(-c2cccc(Cl)c2)n1)C(=O)O`, the Percent Effect in test [1] is 4.59%; in test [2], -17.1%.

As to `COc1ccc2c(O)c(NC(=O)NCC3CC3)cnc2c1`, the Percent Effect in test [1] is 1.09%; in test [2] it was -13.7%.

`Cc1cc(=O)n(CC(=O)NCC2CCCO2)c(-c2cccc(Cl)c2)n1` (stereo not given): the Percent Effect in test [1] is 8.05%; in test [2], -13.2%.

For the compound `Cc1cc(NCc2cc3n(n2)CCCN(C(=O)N(C)C)C3)ncn1`, the Percent Effect was 0.54% in test [1] and -3.81% in test [2].

With `Cc1ccc(-c2nc(CN3CCn4c(nnc4C4CC4)C3)cs2)o1`, the results for the Percent Effect in test [1] and in test [2] were -4.03% and -88.7%, respectively.

Regarding `N#Cc1cc(NC(=O)c2ccccc2)ccc1N1CCC(O)CC1`, the Percent Effect was -1.51% in test [1] and -18.7% in test [2].

Consider `CCc1ccc(CN2CC[C@H]3C[C@H](c4nnc(C)[nH]4)O[C@@H]3C2)o1`, for which the Percent Effect came out at 0.228% in test [1] and 1.93% in test [2].

`COCCN1C[C@@H]2CN(Cc3cccc(F)c3)CCC[C@]2(C(=O)O)C1`: the Percent Effect in test [1] is 6.95%; in test [2], -10.4%.

As to `COc1cccc(CN2CCCC2c2c(C)nn(C)c2C)c1` (stereo not given), the Percent Effect in test [1] was 2.17%; in test [2], -4.12%.

With `COCC1COCCC12CCN(C(=O)CCc1ccccc1)CC2` (stereo not given), the Percent Effect was 3.96% in test [1] and -14.9% in test [2].

As to `Cn1ccc(C(=O)N2CCN(c3ncccn3)CC2)cc1=O`, the Percent Effect in test [1] stood at 1.62%; in test [2], 22.4%.

Turning to `Cn1cnnc1C1CCCN(C(=O)NCCOc2ccccc2)C1` (stereo not given), the Percent Effect in test [1] was -4.29%; in test [2] it was -30.2%.

Turning to `CN(Cc1cccs1)C(=O)CS(=O)(=O)Cc1ccc(Cl)c(Cl)c1`, the values for the Percent Effect in test [1] and in test [2] were 3.86% and 0.473%, respectively.

As to `Cc1nc(CN2C[C@@H]3CN(C(=O)c4ccnnc4)C[C@@H]3C2=O)cs1`, the Percent Effect in test [1] is -3.71%; in test [2], -1.02%.

On to `CCn1cc(CNC2CC(=O)N(CCc3cccc(Cl)c3)C2)cn1` (stereo not given), for which the Percent Effect in test [1] was -2.05%; in test [2], -2.75%.

In the case of `CC(C)S(=O)(=O)c1nnc(CCNC(=O)OC(C)(C)C)o1`, the Percent Effect in test [1] is 2.85%; in test [2], -59.2%.

For `O=C1CCC2(CCN(Cc3ccc(F)cc3)CC2)N1Cc1ccccc1`, the Percent Effect is -0.182% in test [1] and 6.77% in test [2].

Take `Cc1cnc(CN2CCC(N(C)Cc3nnc(C4CC4)n3C)C2)cn1` (stereo not given): the Percent Effect in test [1] turned out to be 5.06%; in test [2], 5.3%.

As for `CN(Cc1ccc(F)cc1)CC1(O)CCN(C(=O)c2cccn2C)C1` (stereo not given), the Percent Effect in test [1] was -4.54%; in test [2], -9.28%.

Consider `COCCN1CCN(C(=O)C2CC=CC2)Cc2cccnc21`, for which the figures for the Percent Effect in test [1] and in test [2] were -1.63% and -23.9%, respectively.

With `Cc1nc(C2CCCN(C(=O)CO)C2)cc(N2CCOCC2)n1` (stereo not given), the results for the Percent Effect in test [1] and in test [2] were -4.78% and 17.9%, respectively.

For `CCN(Cc1ccco1)C(=O)c1cc(OC)c2c(c1)OCCO2`, the Percent Effect in test [1] is 3.71%; in test [2], -2.41%.

Consider `Cc1noc(C2CCN(C(=O)c3ccc(NC4CC4)nc3)CC2)n1`, for which the Percent Effect in test [1] is 1.21%; in test [2], -7.73%.

For `CNc1nc(C2CCCN2C(C)=O)nc2c1CCN(CC1CC1)C2` (stereo not given), the results for the Percent Effect in test [1] and in test [2] were 1.43% and -7.13%, respectively.

In the case of `Cc1cc(N2CCC(Cc3ccccc3)CC2)nc(-c2ccncc2)n1`, the values for the Percent Effect in test [1] and in test [2] were -0.602% and -32.9%, respectively.

With `CC(C)C(=O)NC1CCN(Cc2cccc3c2OCCO3)CC1`, the Percent Effect was -1.32% in test [1] and 5.01% in test [2].

Regarding `Cn1ncc2c(=O)[nH]c(N3CCN(C(=O)c4ccsc4)CC3)nc21`, the Percent Effect in test [1] amounted to 1.3%; in test [2], 13.3%.

Regarding `Cc1cn2nc(N3CCCC3Cn3nc(C)cc3C)sc2n1` (stereo not given), the Percent Effect in test [1] is -7.52%; in test [2], -1.2%.

Turning to `CS(=O)(=O)N[C@@H]1CN(C(=O)c2ccccn2)[C@@H]2CCCO[C@@H]21`, the values for the Percent Effect in test [1] and in test [2] were -4.14% and 3.94%, respectively.

Consider `CCc1nc2n(n1)CC(NCC(=O)Nc1cc(C)on1)CC2` (stereo not given), for which the Percent Effect in test [1] was -3.4%; in test [2], 3.33%.

For the compound `CC(CN1CCOCC1)NCc1nncn1C1CCCCC1` (stereo not given), the Percent Effect was 0.0836% in test [1] and -15.5% in test [2].

Regarding `CCC1=N[C@@]2(CC[C@@H]3CN(C(=O)NC(C)C)C[C@@H]32)C(=O)N1C`, the Percent Effect was -7.39% in test [1] and 3.05% in test [2].
